Data taken from PubChem BioAssay (NCATS).
Inconclusive results are not listed. Activity calls are given as the source filed them. Unless noted, the call rests on the fitted dose curve; in most records, active means well fitted curve in the direction sought with a large enough effect; inconclusive means small, poorly fitted or top-dose-only effect, or another doubt; inactive means no such curve, though single readings can be large; an effect the other way counts as inactive or inconclusive.

Assays:
[1] = target: Thioredoxin reductase 1, cytoplasmic (Rattus norvegicus) (UniProt O89049); assay: qHTS Assay for Inhibitors of Mammalian Selenoprotein Thioredoxin Reductase 1 (TrxR1) (AID 488773); details: Potency: inhibition;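 further: drop in NADPH fluorescence over an 8 min run after selenite addition; series mostly up to about 57 µM; on the % scale 0 is the no-effect control and ±100 the full control effect; nearly all actives have a fitted effect of over 40% in size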
Thioredoxin reductase 1, cytoplasmic (Rattus norvegicus), sequence (O89049 whole entry, looked up): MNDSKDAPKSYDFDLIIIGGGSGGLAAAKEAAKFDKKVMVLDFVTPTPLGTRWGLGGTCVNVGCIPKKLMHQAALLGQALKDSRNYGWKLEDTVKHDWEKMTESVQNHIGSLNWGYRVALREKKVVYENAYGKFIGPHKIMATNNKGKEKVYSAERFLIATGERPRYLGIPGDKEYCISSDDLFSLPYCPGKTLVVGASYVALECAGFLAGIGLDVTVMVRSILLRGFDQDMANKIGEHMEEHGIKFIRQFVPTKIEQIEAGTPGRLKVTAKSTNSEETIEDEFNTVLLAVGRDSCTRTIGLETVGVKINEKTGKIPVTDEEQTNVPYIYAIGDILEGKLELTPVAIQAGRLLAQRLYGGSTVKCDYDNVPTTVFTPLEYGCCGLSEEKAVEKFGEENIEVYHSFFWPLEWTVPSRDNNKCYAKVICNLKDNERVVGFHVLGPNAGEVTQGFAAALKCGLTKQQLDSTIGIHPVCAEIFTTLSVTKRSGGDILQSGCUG
Procedure, shortened: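 Inhibition is scored from the loss of NADPH fluorescence between first and last reads of an 8-min kinetic run. Selenite (400 uM) was the substrate, added after 15 min compound preincubation at room temperature.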

[2] = target: M-phase phosphoprotein 8 (Homo sapiens) (UniProt Q99549); assay: qHTS Validation Assay for Inhibitors for MPP8 Chromodomain Interactions with Methylated Histone Tails (AID 488949);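 further: 50 nM MPP8 with 50 nM peptide preformed then compounds added for 30 min; AlphaScreen signal from MPP8 chromodomain bound to biotinylated H3K9me3 peptide; top concentration of the series differs between compounds; on the % scale 0 is the no-effect control and ±100 the full control effect; nearly all actives have a fitted effect of over 55% in size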
M-phase phosphoprotein 8 (Homo sapiens), sequence (Q99549 whole entry, looked up): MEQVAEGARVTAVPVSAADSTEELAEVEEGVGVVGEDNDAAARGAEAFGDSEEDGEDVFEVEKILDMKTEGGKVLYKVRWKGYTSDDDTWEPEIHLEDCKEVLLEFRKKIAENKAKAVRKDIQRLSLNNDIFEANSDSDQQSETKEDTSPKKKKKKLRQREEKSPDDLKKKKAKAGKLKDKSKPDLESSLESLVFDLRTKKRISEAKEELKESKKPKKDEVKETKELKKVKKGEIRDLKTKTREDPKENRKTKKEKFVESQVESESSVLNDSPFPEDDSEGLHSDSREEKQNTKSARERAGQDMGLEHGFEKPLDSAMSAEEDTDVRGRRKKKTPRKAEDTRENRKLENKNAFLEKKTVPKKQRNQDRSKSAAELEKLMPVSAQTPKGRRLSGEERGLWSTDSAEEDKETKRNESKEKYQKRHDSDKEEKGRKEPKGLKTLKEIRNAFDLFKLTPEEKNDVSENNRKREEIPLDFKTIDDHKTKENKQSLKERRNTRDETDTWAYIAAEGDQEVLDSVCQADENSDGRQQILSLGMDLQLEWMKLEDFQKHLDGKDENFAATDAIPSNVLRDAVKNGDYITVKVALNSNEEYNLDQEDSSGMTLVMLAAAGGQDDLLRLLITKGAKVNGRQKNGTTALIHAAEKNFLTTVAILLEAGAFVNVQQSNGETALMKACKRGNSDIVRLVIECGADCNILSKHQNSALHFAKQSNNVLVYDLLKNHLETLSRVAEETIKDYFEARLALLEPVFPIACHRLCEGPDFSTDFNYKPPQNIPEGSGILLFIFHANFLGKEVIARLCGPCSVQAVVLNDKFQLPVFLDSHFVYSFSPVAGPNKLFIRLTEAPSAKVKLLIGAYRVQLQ
Procedure, shortened: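 50 nM MPP8 + 50 nM b-H3K9me3 peptide, PBS pH 7.4/0.01% Tween-20, 30 min RT; + cpd 30 min RT; + AlphaScreen donor/Ni-chelate acceptor beads 10 ug/mL final, 30 min dark; luminescence read.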

[3] = target: Thyrotropin receptor (Homo sapiens) (UniProt P16473); assay: qHTS Assay for Antagonists of the Thyroid Stimulating Hormone Receptor (AID 488980); further: series mostly up to about 58 µM; 0% is about no effect
Thyrotropin receptor (Homo sapiens), sequence (P16473 whole entry, looked up): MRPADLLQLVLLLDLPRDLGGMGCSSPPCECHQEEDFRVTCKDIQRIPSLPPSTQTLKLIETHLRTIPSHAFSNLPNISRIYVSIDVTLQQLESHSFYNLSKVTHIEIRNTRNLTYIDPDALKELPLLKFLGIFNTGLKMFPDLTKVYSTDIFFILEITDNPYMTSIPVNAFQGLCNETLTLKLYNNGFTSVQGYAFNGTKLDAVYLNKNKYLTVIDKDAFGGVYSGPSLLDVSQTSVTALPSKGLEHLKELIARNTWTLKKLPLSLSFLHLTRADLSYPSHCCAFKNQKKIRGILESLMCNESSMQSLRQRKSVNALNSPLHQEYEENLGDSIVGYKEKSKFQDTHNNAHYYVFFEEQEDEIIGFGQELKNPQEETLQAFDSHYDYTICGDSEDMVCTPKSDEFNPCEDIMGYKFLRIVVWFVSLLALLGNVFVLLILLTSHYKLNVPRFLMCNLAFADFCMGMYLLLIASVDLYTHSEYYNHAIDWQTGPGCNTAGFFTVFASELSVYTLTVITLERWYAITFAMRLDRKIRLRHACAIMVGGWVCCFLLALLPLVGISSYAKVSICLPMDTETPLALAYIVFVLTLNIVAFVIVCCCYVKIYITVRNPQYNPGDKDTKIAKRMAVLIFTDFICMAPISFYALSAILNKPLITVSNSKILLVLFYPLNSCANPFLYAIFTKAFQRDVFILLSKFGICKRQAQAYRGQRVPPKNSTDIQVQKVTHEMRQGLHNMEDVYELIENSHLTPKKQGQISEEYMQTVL
Procedure, shortened: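 Readout is cAMP by HTRF competition between cellular cAMP and cAMP-d2 for a cryptate-labelled antibody. Antagonism was assessed in TSHR-transfected HEK293 cells stimulated with 4 nM TSH (EC80, final) in the presence of RO 20-1724.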

[4] = target: D(1A) dopamine receptor (Homo sapiens) (UniProt P21728); assay: HTS Assay for Allosteric Agonists of the Human D1 Dopamine Receptor: Primary Screen for Agonists (AID 488981); further: 0% is about no effect
Procedure, shortened: (§1)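 Tetracycline-induced HEK293 T-REx cells force-coupled to calcium signalling were incubated overnight at 30 C and dye-loaded at room temperature. Calcium flux over 180 s after compound addition flagged agonists; a further 180 s read after EC20 dopamine flagged potentiators.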

[5] = target: D(1A) dopamine receptor (Homo sapiens) (UniProt P21728); assay: HTS Assay for Allosteric Agonists of the Human D1 Dopamine Receptor: Primary Screen for Potentiators (AID 488982); further: 0% is about no effect
Procedure, shortened: as §1

[6] = target: D(1A) dopamine receptor (Homo sapiens) (UniProt P21728); assay: HTS Assay for Allosteric Agonists of the Human D1 Dopamine Receptor: Primary Screen for Antagonists (AID 488983);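 further: calcium flux response to an EC80 dopamine challenge measured with no-wash dye; nearly all actives have a fitted effect of over 65% in size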; further: potency means the concentration at half of the fitted maximal effect
Procedure, shortened: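 Calcium-flux read-out in inducible HEK293 T-REx cells expressing D1, dye-loaded 30–90 min at room temperature. Kinetic reads: 180 s after compound (agonist phase), then 180 s after an EC80 dopamine challenge.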

[7] = Validation screen for small molecules that induce genotoxicity in human embryonic kidney (HEK293T) cells expressing luciferase-tagged ELG1 (AID 493106); further: 0% is about no effect
Procedure, shortened: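 ELG1-luciferase reporter readout (ONE-Glo, 30 min, room temperature) after 16 hr compound treatment at 37 °C of HEK293T cells at 2,000 per well. Rising luminescence flags genotoxic stress.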

[8] = Nrf2 qHTS screen for inhibitors: Validation (AID 493153; active means well fitted inhibition curve with a large enough effect in the main read-out, with a control signal flat, not every such curve was filed as active); details: Potency: luciferase luminescence; viability change: measured here: cytotoxicity max response
Procedure, shortened: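 Concentration-response on A549 ARE_Fluc reporter cells exposed 18-24 h at 37 C, 5% CO2. Cytotoxicity read first by CellTiter-Fluor fluorescence (Ex 405/Em 525), then Nrf2 inhibition by BugLite luminescence after 15 min.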

[9] = target: Peptidyl-prolyl cis-trans isomerase NIMA-interacting 1 (Homo sapiens) (UniProt Q13526); assay: qHTS Validation Assay to Find Inhibitors of Pin1 (AID 504536; active means well fitted inhibition curve with a large enough effect in the polarisation, with a control signal flat, not every such curve was filed as active; the % refers to the polarisation;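 further: 0% = full Pin1 enzyme wells and -100% = no-enzyme wells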)
Peptidyl-prolyl cis-trans isomerase NIMA-interacting 1 (Homo sapiens), sequence (Q13526 whole entry, looked up): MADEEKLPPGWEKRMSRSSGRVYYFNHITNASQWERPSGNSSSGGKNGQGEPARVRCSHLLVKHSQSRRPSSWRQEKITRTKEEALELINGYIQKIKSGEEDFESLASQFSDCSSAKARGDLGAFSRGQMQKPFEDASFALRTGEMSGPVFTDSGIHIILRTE
Procedure, shortened: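 Fluorescence polarization competition: compounds (titration) displace HiFluor-488-labeled Pin1-1b peptide from Pin1 (0.3 uM final) in pH 7.5 HEPES buffer with DTT, 10 min at room temperature; %Activity normalized to no-enzyme wells, curves fitted.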

[10] = target: Phosphoglycerate kinase, glycosomal (Trypanosoma brucei brucei) (UniProt P07378); assay: qHTS Validation Assay to Find Inhibitors of Phosphoglycerate Kinase (AID 504547);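 further: control wells lack PGK and mark full inhibition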
Phosphoglycerate kinase, glycosomal (Trypanosoma brucei brucei), sequence (P07378 whole entry, looked up): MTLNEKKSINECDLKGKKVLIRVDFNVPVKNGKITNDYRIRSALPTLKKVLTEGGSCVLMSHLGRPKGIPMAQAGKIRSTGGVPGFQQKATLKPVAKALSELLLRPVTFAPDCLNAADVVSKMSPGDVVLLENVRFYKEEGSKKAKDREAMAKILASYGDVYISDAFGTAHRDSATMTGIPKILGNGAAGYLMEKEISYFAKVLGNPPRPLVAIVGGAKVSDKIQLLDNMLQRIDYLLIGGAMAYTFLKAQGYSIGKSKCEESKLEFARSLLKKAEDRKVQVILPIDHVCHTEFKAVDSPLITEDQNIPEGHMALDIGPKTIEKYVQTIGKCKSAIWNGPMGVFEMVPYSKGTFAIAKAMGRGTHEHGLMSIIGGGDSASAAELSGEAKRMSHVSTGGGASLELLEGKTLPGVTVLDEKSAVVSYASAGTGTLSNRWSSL
Procedure, shortened: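 In TEA buffer (100mM, pH 7.6) containing 5mM MgCl2 and 0.01% Tween-20, the GAPDH-coupled PGK reaction proceeded for 60 minutes at room temperature before a single luminescence reading using Kinase-Glo Plus.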

[11] = target: Flap endonuclease 1 (Homo sapiens) (UniProt P39748); assay: qHTS Validation Assay for the Inhibitors of Human Flap endonuclease 1 (FEN1) (AID 488816); further: potency means the concentration at half of the fitted maximal effect
Procedure, shortened: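 Steps: add FEN1 (10 nM reagent) or buffer only; pin compounds; hold 15 min at room temperature; start with substrate, 50 nM final; read at 0 and 15 min; correct, normalize and fit a four-parameter Hill curve.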

[12] = target: Methanococcus maripaludis chaperonin (MmCpn) (UniProt Q6LX38); assay: High-Throughput Screening for Modulators of Cytosolic Chaperonin Activity: MmCpn Primary Screen (AID 488978);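 further: 50 nM MmCpn enzyme hydrolysing 30 µM ATP at 37 °C; 0% is about no effect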
Methanococcus maripaludis chaperonin (MmCpn), sequence (Q6LX38 1-543): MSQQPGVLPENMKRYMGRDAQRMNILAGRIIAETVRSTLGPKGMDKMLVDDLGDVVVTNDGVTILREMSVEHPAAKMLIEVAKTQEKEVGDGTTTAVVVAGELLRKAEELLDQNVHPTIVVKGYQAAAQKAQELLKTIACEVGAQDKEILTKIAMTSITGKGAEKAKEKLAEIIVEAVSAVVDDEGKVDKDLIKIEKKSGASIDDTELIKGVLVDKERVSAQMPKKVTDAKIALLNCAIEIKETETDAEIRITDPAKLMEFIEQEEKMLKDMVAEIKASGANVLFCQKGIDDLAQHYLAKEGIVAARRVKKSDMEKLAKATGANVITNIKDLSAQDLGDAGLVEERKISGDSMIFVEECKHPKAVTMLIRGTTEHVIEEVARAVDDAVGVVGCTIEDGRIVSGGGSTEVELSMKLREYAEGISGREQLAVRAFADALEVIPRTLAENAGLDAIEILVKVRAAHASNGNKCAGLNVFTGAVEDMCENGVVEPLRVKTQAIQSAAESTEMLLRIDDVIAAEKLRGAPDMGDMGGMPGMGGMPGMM
Procedure, shortened: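 Steps: chaperonin 50 nM final; add compound, 5 min RT; start with ATP, 30 uM final; hold 10 min at 37C; add ADP Transcreener HTRF reagent, 5 min; read ex 320, em 590 and 665 nm.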

[13] = target: ATPase family AAA domain-containing protein 5 (Homo sapiens) (UniProt Q96QE3); assay: Validation screen for small molecules that inhibit ELG1-dependent DNA repair in human embryonic kidney (HEK293T) cells expressing luciferase-tagged ELG1 (AID 493107);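 further: series mostly up to about 46 µM; on the % scale 0 is the no-effect control and ±100 the full control effect; inhibitors lower the ELG1-luciferase luminescence signal; nearly all actives have a fitted effect of over 70% in size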
Procedure, shortened: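 Luciferase read-out, ONE-Glo, 30 min at room temperature, follows 16 h co-exposure at 37 C of compound and the DNA-damaging agent 5-fluorouridine. Cells: HEK293T with ELG1-luciferase fusion, 2,000 per well, DMSO as vehicle.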

[14] = qHTS for Inhibitors of Cell Surface uPA Generation: Validation Assay (AID 493164);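 further: RAW 264.7 macrophage cells exposed to compound for 18 h; 0% is about no effect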
Procedure, shortened: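 ATP-Lite luminescence read-out: ATP remains high when uPA activity-dependent LF translocation into the cytoplasm is blocked. RAW 264.7 cells, 18 h compound exposure at 37 C; 7-point titration, 2.45 nM to 38.3 uM final.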

[15] = target: Chromobox protein homolog 1 (Homo sapiens) (UniProt P83916); assay: qHTS Validation Assay for Inhibitors of HP1-beta Chromodomain Interactions with Methylated Histone Tails (AID 488953); further: nearly all actives have a fitted effect of over 50% in size; further: potency means the concentration at half of the fitted maximal effect
Procedure, shortened: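 AlphaScreen proximity signal from streptavidin donor and nickel chelate acceptor beads (final 10 ug/mL) after 30 min dark incubation. Compounds had 30 min at room temperature with preformed complex of 50 nM HP1-beta and 50 nM b-H3(1-18)K9me3 in PBS pH 7.4 with 0.01% Tween-20.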

[16] = target: Transient receptor potential cation channel subfamily V member 1 (Homo sapiens) (UniProt Q8NER1); assay: HTS Assay for Compounds that Act as Enhancers of the Vanilloid Receptor 1 (AID 488979); further: 0% is about no effect
Transient receptor potential cation channel subfamily V member 1 (Homo sapiens), sequence (Q8NER1 whole entry, looked up): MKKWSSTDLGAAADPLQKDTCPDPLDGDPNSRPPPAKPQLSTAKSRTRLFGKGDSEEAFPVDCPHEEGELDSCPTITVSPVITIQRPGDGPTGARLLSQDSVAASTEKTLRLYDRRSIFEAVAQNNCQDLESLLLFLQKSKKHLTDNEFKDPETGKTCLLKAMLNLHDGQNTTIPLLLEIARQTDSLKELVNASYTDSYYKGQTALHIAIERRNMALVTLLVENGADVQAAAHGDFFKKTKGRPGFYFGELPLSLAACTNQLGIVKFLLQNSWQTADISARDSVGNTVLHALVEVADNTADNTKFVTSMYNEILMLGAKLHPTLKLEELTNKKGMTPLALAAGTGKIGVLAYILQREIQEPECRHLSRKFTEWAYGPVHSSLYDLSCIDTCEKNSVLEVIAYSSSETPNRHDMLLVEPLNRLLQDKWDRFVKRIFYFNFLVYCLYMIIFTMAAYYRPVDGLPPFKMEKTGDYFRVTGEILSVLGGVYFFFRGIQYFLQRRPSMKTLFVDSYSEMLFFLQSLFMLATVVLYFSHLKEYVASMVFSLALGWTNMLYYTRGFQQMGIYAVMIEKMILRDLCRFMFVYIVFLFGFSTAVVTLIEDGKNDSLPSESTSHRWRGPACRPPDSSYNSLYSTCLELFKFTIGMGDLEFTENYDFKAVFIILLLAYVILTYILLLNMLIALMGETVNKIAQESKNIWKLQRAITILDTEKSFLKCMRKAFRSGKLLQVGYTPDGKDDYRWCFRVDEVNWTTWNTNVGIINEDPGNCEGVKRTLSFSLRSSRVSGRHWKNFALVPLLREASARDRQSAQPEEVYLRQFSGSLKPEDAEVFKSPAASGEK
Procedure, shortened: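 TRPV1-expressing cells loaded with Fluo-8 calcium dye; compounds added and calcium influx read kinetically for 3 min (agonist phase), then capsaicin at EC20 added and read 2 min more for enhancement. Fluorescence ex 480/em 520 nm.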

[17] = target: Thyrotropin-releasing hormone receptor (Homo sapiens) (UniProt P34981); assay: qHTS for Small Molecule Agonists and Allosteric Enhancers of Human TRH Receptor: Validation Screen for Agonists (AID 493127;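 active means calcium activation more than 3 SD above the typical response in the agonist read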;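 further: intracellular calcium rise by fluo-8 fluorescence before TRH EC20 addition; 0% is about no effect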); details: TRH receptor agonist cell assay; at 2 µM; stronger effect = higher value
Procedure, shortened: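 Compound-evoked intracellular calcium release in fluo-8-loaded TRHR cells, read kinetically on FDSS (Ex 480/Em 530, 1 s/cycle) after 23 nL pintool transfer. Agonist phase preceded 10 nM TRH EC20 addition.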

[18] = target: Galactokinase (Homo sapiens) (UniProt P51570); assay: qHTS Validation Assay for Inhibitors of Human Galactokinase (GALK) (AID 493189); further: 0% is about no effect
Galactokinase (Homo sapiens), sequence (P51570 whole entry, looked up): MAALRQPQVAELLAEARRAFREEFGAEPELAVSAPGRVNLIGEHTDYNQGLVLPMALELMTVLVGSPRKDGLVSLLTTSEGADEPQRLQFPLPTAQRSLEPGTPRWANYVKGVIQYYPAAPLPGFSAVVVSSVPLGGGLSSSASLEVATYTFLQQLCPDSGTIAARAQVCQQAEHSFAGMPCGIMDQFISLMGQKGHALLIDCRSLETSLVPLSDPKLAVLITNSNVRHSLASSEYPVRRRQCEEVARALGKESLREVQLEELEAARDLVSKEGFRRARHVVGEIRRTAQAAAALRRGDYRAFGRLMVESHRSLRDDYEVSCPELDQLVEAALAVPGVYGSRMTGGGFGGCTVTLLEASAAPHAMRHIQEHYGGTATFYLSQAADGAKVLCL
Procedure, shortened: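 5 nM GALK / 100 uM galactose / 35 uM ATP, 20 mM HEPES pH8.0, 5 mM MgCl2, 60 mM NaCl, 1 mM DTT, 0.01% BSA (final). RT 1 h; Kinase-Glo Plus luminescence.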

[19] = Validation screen for small molecules that induce DNA re-replication in SW480 colon adenocarcinoma cells (AID 504364); further: 0% is about no effect
Procedure, shortened: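 Image-based DNA content read-out: Hoechst stain 40 min, total nuclear fluorescence intensity (ex 405 nm, em 500-530 nm) after 48 h compound exposure of 250 SW480 cells/well at 37 C, 5% CO2, versus DMSO vehicle.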

[20] = target: ATP-dependent 6-phosphofructokinase (Trypanosoma brucei brucei) (UniProt O15648); assay: qHTS Assay to Find Inhibitors of T. brucei phosphofructokinase: hit validation (AID 492961);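 further: luminescence reports ADP formed as PFK phosphorylates fructose-6-phosphate with ATP; series mostly up to about 51 µM; on the % scale 0 is the no-effect control and ±100 the full control effect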
ATP-dependent 6-phosphofructokinase (Trypanosoma brucei brucei), sequence (O15648 whole entry, looked up): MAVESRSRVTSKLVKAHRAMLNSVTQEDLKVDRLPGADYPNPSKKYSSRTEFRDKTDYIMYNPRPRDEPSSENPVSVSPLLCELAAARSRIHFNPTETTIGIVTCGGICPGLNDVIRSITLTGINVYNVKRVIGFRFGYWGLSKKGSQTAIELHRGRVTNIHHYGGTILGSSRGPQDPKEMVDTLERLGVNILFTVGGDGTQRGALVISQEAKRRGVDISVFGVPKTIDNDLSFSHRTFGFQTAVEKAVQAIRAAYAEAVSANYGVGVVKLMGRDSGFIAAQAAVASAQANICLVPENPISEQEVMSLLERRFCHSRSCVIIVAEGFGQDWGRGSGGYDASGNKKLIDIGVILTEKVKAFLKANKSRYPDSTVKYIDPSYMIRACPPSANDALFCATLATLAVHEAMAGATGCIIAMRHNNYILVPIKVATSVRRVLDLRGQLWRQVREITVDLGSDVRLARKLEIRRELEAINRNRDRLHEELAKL
Procedure, shortened: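 PFK 1.25 nM, F6P 0.5 mM, ATP 0.1 mM, MgCl2 5 mM, 0.1 M TEA pH 8.0, Tween20 0.01%, BSA 0.1%; 45 min RT. ADP-Glo two-step detection, luminescence. qHTS titration; curve fitting with curve-class categorization.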

CN(C)CCCN1c2ccccc2Sc2ccc(C(F)(F)F)cc21
0.635%: viability change [8]
active: Potency [6] 1.26 µM
inactive: Potency [1] | Potency [2] | outcome [3] | Potency [4] | Potency [5] | Potency [7] | Potency [8] | outcome [9] | outcome [10]

CN(C)[C@@H]1C(=O)C(C(N)=O)=C(O)[C@@]2(O)C(=O)C3=C(O)c4c(O)ccc(Cl)c4[C@@H](O)[C@H]3C[C@@H]12
inactive: outcome [12] | Potency [4] | Potency [5] | Potency [6] | Potency [7] | Potency [13] | Potency [8] | outcome [14] | outcome [10]
4.27%: viability change [8]
active: Potency [11] 29.9 µM

CN=C(NC#N)NCCSCc1nc[nH]c1C
inactive: Potency [1] | Potency [11] | Potency [15] | outcome [16] | outcome [3] | Potency [4] | Potency [5] | Potency [6] | Potency [7] | Potency [13] | activation [17] 1.12% | outcome [14] | outcome [18] | outcome [9] | outcome [10]

COc1cc(Cc2cnc(N)nc2N)cc(OC)c1OC
1.71%: viability change [8]
inactive: Potency [1] | outcome [12] | outcome [3] | Potency [4] | Potency [6] | activation [17] 0.312% | Potency [8] | outcome [14] | outcome [19] | outcome [9] | outcome [10]

COC(=O)[C@@H](N)Cc1ccc(O)c(O)c1
-11.8%: viability change [8]
inactive: Potency [11] | Potency [2] | Potency [15] | outcome [12] | outcome [16] | outcome [3] | Potency [4] | Potency [5] | Potency [6] | outcome [20] | Potency [13] | Potency [8] | outcome [14] | outcome [18] | outcome [19] | outcome [10]

CN/C(=C\[N+](=O)[O-])NCCSCc1ccc(CN(C)C)o1
4.46%: viability change [8]
inactive: Potency [1] | outcome [12] | outcome [16] | outcome [3] | Potency [4] | Potency [5] | Potency [6] | Potency [7] | Potency [13] | activation [17] 0.938% | Potency [8] | outcome [14] | outcome [18] | outcome [19] | outcome [9] | outcome [10]

C[N+](C)(C)CCCCCCCCCC[N+](C)(C)C
-2.44%: viability change [8]
inactive: Potency [1] | Potency [2] | Potency [15] | outcome [12] | outcome [16] | outcome [3] | Potency [4] | Potency [6] | outcome [20] | Potency [7] | Potency [13] | Potency [8] | outcome [14] | outcome [18] | outcome [9] | outcome [10]

COC(=O)C1=C(C)NC(C)=C(C(=O)OC(C)(C)CN(C)CCC(c2ccccc2)c2ccccc2)C1c1cccc([N+](=O)[O-])c1 (centres undefined)
active: Potency [15] 25.1 µM
inactive: Potency [1] | Potency [11] | outcome [12] | Potency [4] | Potency [6] | Potency [7] | outcome [14] | outcome [9] | outcome [10]

CCn1nc(C(=O)O)c(=O)c2cc3c(cc21)OCO3
-1.17%: viability change [8]
inactive: Potency [2] | Potency [15] | outcome [3] | Potency [4] | Potency [5] | Potency [6] | outcome [20] | Potency [7] | Potency [13] | Potency [8] | outcome [14] | outcome [18] | outcome [19] | outcome [9] | outcome [10]

NC(N)=N/N=C/c1c(Cl)cccc1Cl
6.68%: viability change [8]
inactive: Potency [1] | Potency [2] | Potency [15] | outcome [12] | outcome [3] | Potency [4] | outcome [20] | Potency [7] | Potency [13] | activation [17] -6.19% | Potency [8] | outcome [14] | outcome [19] | outcome [9] | outcome [10]

CC(C)NCC(O)c1cc(O)cc(O)c1 (centres undefined)
7.12%: viability change [8]
inactive: Potency [1] | Potency [2] | Potency [15] | outcome [12] | outcome [16] | outcome [3] | Potency [4] | Potency [5] | Potency [6] | Potency [7] | Potency [13] | Potency [8] | outcome [14] | outcome [18] | outcome [9] | outcome [10]
